The nature of experiment [1]: Caspase-3/7 induction in HepG2 cells by small molecules, qHTS assay (AID 1346978). Further: nearly all actives have a fitted effect of over 15% in size. Further: potency means the concentration at half of the fitted maximal effect. In a few lines:
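Wild-type HepG2 cells, 2,000/well, settled 5 hr at 37 C and 5% CO2, then compound-treated for 17 hr; caspase-3/7 activity read by luminescent Caspase-Glo 3/7 after 30 min at room temperature.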

A short description of experiment [2]: Caspase-3/7 induction in CHO-K1 cells by small molecules, qHTS cell viability counter screen (AID 1346979). Further: nearly all actives have a fitted effect of over 35% in size. Further: potency means the concentration at half of the fitted maximal effect. In a few lines:
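Multiplexed with Caspase-Glo 3/7 in CHO-K1 cells, this counter screen added CellTiter-Fluor after 16hr of compound exposure and recorded fluorescence 1hr later.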
(In general: In qHTS, concentration-response curves come from the screen itself.)

A short description of experiment [3]: Caspase-3/7 induction in CHO-K1 cells by small molecules, qHTS assay (AID 1346980). Further: on the % scale 0 is the no-effect control and ±100 the full control effect; nearly all actives have a fitted effect of over 15% in size. In a few lines:
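Wild-type CHO-K1 cells exposed to compounds for 17hr at 37 C, 5% CO2. Caspase-3/7 activity then measured by Caspase-Glo 3/7 luminescence after 30min at room temperature.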

A short description of experiment [4]: Caspase-3/7 induction in HepG2 cells by small molecules, qHTS cell viability counter screen (AID 1346981). Further: nearly all actives have a fitted effect of over 30% in size. Further: potency means the concentration at half of the fitted maximal effect. In a few lines: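 CellTiter-Fluor fluorescence measured viability in the same wells used for Caspase-Glo 3/7. HepG2 (wild type) at 2,000 cells/well were pre-incubated 5 hr, dosed, and given reagent at 16 hr, with 1 hr further at 37C.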
Experiment [5] addresses Nuclear receptor subfamily 1 group I member 2 (Homo sapiens) (UniProt O75469). In words: Human pregnane X receptor (PXR) small molecule agonists, qHTS assay (AID 1346982). Further: nearly all actives have a fitted effect of over 35% in size. Further: potency means the concentration at half of the fitted maximal effect. On activation: on the % scale 0 is the no-effect control and ±100 the full control effect. In a few lines: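 Agonist mode: luminescence from ONE-Glo after 24 h compound exposure at 37C in HepG2 cells carrying hPXR-responsive CYP3A4 luciferase, plated in charcoal-stripped serum medium 5 h beforehand.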

Experiment [6] has as its target Cytochrome P450 2D6 (Homo sapiens) (UniProt P10635). In words: Cytochrome P450 Family 2 Subfamily D Member 6 (CYP2D6) small molecule antagonists: luciferase reporter qHTS assay (AID 1671196). Further: nearly all actives have a fitted effect of over 50% in size. Further: potency means the concentration at half of the fitted maximal effect. In a few lines: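 CYP2D6 activity was followed as luminescence from its luciferin product after a 1 h NADPH-driven reaction at room temperature. Enzyme-substrate mix and compound were pre-incubated for 10 min, and the signal was read 20 min after adding detection reagent.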

In experiment [7] the target is Cytochrome P450 2C19 (Homo sapiens) (UniProt P33261). In words: Cytochrome P450 Family 2 Subfamily C Member 19 (CYP2C19) small molecule antagonists: luciferase reporter qHTS assay (AID 1671197). Further: nearly all actives have a fitted effect of over 65% in size. Further: potency means the concentration at half of the fitted maximal effect. In a few lines: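 Quantitative high-throughput screen of the Tox21 library using CYP2C19 with proluciferin substrate. Reaction: NADPH regeneration, 37C, 1 h, after 10 min compound preincubation at room temperature. Readout: luminescence.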
Sequence of Cytochrome P450 2C19 (Homo sapiens) (P33261 whole entry, looked up): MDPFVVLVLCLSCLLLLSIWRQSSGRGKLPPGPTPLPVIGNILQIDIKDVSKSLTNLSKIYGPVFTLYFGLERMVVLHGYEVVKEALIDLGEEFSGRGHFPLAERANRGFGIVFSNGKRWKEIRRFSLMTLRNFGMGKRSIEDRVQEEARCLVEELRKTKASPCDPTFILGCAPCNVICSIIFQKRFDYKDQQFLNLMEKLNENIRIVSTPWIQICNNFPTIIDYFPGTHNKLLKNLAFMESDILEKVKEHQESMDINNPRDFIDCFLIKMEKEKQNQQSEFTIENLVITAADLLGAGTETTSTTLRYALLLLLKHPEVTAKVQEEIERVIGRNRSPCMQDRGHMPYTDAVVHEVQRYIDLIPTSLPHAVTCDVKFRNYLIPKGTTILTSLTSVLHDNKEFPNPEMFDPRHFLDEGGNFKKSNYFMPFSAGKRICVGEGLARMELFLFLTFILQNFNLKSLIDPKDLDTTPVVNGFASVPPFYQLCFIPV
In general terms: A reporter such as luciferase makes a cellular process visible.

Experiment [8] has as its target Cytochrome P450 2C9 (Homo sapiens) (UniProt P11712). In words: Cytochrome P450 Family 2 Subfamily C Member 9 (CYP2C9) small molecule antagonists: luciferase reporter qHTS assay (AID 1671198). Further: nearly all actives have a fitted effect of over 50% in size. Further: potency means the concentration at half of the fitted maximal effect. Summed up:
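P450-Glo proluciferin substrate with CYP2C9 enzyme; 10 min RT preincubation, then NADPH regeneration 1 h at 37C; luciferin detection reagent 20 min RT, luminescence in relative luminescence units.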

Experiment [9] deals with Cytochrome P450 1A2 (Homo sapiens) (UniProt P05177). In words: Cytochrome P450 Family 1 Subfamily A Member 2 (CYP1A2) small molecule antagonists: luciferase reporter qHTS assay (AID 1671199). Further: nearly all actives have a fitted effect of over 50% in size. Further: potency means the concentration at half of the fitted maximal effect. Summed up:
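Luminescence from luciferin formed by CYP1A2 from a proluciferin substrate, read 20 min after detection reagent. Compound was pre-incubated 10 min with enzyme-substrate, and reaction started with NADPH regeneration solution for 1 h at room temperature; furafylline control.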

Experiment [10] addresses Voltage-gated inwardly rectifying potassium channel KCNH2 (Homo sapiens) (UniProt Q12809). In words: Human Ether-a-go-go-Related Gene (hERG) channel small molecule antagonists: fluorescence cell-based qHTS assay (AID 1671200).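 Further: hERG-expressing U2OS cells given a thallium stimulus after FluxOR II dye loading; series mostly up to about 77 µM; on the % scale 0 is the no-effect control and ±100 the full control effect; nearly all actives have a fitted effect of over 50% in size.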 Summed up: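 Cell line hERG-U2OS; dye FluxOR II, 1 h RT dark; Tl+ stimulus; ex 480/em 540 nm, read each second for 2 min.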
A general note: hERG is a cardiac potassium channel; its block is linked to QT prolongation.

The target in experiment [11] is Cytochrome P450 3A4 (Homo sapiens) (UniProt P08684). In words: Cytochrome P450 Family 3 Subfamily A Member 4 (CYP3A4) small molecule antagonists: luciferase reporter qHTS assay (AID 1671201). Further: nearly all actives have a fitted effect of over 50% in size. Further: potency means the concentration at half of the fitted maximal effect. Summed up: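 Room-temperature assay throughout: 10 min compound–enzyme/substrate preincubation, 1 h reaction after NADPH regeneration solution, 20 min detection. Luciferin formed from proluciferin substrate is quantified by luminescence.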
Sequence of Cytochrome P450 3A4 (Homo sapiens) (P08684 whole entry, looked up): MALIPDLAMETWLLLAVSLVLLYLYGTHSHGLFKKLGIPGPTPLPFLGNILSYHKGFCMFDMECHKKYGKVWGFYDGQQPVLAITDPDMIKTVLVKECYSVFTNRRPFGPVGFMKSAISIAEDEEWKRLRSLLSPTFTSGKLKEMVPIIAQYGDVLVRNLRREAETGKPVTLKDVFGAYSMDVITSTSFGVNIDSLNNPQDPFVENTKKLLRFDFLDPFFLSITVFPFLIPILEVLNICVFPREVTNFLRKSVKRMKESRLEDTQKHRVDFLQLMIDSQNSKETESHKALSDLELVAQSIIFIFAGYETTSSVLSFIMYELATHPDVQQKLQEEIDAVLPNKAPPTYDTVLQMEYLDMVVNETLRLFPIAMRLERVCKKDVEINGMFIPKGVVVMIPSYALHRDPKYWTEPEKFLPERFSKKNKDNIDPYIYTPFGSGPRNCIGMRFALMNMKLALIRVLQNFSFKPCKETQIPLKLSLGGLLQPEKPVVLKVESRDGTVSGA

Experiment [12] addresses Nuclear receptor subfamily 1 group I member 2 (Rattus norvegicus) (UniProt Q9R1A7). In words: Rat pregnane X receptor (rPXR) activation by small molecules, qHTS assay (AID 1346983). Further: on the % scale 0 is the no-effect control and ±100 the full control effect; nearly all actives have a fitted effect of over 20% in size. The conditions noted are these: rPXR luciferase reporter cells, One-Glo luminescence, 24 h; max activation: stronger effect = higher value. In a few lines: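 Cell-based rPXR activation assay: rPXR cells, 2,000 per well, rested 5hr at 37 C, then exposed to compounds in DMSO for 24 hr at 37 C. Luciferase activity read by One-Glo luminescence after 30 min at room temperature.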

Experiment [13] addresses Nuclear receptor subfamily 1 group I member 2 (Homo sapiens) (UniProt O75469). In words: Human pregnane X receptor (PXR) activation by small molecules, qHTS assay (AID 1346985). Further: potency means the concentration at half of the fitted maximal effect; nearly all actives have a fitted effect of over 40% in size. Summed up:
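DPX-2 cells (HepG2 co-transfected with a PXR response element and a CYP3A4-promoter luciferase construct) were seeded at 2,000 per well, rested 5 hr at 37C, then exposed to DMSO-dissolved compounds for 24 hr. Activation was read as luciferase luminescence.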

Molecules are shown by their SMILES. Values without a mark were called inactive. Inconclusive results are not listed. Active and inactive are the calls of the source. The call rests on the fitted dose curve; in most records, active means well fitted curve in the direction sought with a large enough effect in the repeat runs; inconclusive means weak or mixed curves; inactive means no such curve, though single readings can be large; an effect the other way counts as inactive or inconclusive.

Sequence of Cytochrome P450 1A2 (Homo sapiens) (P05177 whole entry, looked up): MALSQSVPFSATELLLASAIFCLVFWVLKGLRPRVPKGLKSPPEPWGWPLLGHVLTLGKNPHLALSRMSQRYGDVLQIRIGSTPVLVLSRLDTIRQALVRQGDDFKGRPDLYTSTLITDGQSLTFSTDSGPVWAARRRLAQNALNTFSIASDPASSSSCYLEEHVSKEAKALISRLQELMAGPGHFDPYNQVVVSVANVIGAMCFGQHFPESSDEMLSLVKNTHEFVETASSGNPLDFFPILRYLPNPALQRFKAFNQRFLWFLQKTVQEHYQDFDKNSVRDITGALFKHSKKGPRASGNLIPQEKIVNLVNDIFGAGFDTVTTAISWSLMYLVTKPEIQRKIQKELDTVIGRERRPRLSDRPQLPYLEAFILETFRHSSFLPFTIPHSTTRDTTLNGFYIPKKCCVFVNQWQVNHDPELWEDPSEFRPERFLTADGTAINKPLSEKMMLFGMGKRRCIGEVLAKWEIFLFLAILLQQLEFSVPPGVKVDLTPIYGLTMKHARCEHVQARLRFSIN
Sequence of Voltage-gated inwardly rectifying potassium channel KCNH2 (Homo sapiens) (Q12809 whole entry, looked up): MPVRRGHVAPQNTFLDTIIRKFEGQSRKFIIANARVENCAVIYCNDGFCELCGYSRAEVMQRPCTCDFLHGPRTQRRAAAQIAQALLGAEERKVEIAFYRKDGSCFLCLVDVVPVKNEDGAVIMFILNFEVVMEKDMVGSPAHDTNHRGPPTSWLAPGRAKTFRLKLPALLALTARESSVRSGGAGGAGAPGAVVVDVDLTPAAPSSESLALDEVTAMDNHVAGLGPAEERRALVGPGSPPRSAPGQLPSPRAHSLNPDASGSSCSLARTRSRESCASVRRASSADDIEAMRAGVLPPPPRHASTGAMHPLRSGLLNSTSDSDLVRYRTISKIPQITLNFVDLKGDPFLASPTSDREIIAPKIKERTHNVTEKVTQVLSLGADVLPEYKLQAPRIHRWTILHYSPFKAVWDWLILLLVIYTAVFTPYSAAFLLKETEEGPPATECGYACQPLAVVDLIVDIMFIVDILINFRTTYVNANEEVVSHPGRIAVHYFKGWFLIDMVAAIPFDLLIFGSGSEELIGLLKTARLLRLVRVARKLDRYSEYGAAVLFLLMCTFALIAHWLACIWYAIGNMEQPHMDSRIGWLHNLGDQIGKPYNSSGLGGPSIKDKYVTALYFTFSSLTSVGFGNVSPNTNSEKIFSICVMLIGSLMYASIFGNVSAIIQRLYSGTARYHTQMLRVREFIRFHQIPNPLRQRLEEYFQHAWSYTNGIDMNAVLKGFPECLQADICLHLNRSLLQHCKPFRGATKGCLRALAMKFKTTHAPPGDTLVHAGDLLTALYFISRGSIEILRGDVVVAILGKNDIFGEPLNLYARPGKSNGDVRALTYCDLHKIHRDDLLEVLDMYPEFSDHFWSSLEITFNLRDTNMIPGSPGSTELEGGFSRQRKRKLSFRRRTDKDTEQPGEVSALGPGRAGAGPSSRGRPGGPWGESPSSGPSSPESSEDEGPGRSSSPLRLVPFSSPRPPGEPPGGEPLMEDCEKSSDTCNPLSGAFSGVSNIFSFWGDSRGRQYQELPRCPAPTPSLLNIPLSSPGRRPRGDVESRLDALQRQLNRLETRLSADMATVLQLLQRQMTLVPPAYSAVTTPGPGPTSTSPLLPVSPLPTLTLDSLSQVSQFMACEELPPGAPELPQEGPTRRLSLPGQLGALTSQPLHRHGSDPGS
Sequence of Nuclear receptor subfamily 1 group I member 2 (Homo sapiens) (O75469 whole entry, looked up): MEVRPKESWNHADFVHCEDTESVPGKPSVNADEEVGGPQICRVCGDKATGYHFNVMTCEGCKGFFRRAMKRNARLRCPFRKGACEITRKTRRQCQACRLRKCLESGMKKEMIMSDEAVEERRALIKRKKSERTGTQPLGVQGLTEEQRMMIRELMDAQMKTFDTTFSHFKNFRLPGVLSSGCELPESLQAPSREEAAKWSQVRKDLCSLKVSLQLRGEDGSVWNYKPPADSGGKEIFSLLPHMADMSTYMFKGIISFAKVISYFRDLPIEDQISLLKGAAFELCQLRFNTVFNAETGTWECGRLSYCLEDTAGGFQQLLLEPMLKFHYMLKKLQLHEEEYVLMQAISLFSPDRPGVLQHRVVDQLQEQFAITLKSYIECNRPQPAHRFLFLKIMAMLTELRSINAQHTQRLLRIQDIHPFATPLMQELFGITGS
Sequence of Cytochrome P450 2C9 (Homo sapiens) (P11712 whole entry, looked up): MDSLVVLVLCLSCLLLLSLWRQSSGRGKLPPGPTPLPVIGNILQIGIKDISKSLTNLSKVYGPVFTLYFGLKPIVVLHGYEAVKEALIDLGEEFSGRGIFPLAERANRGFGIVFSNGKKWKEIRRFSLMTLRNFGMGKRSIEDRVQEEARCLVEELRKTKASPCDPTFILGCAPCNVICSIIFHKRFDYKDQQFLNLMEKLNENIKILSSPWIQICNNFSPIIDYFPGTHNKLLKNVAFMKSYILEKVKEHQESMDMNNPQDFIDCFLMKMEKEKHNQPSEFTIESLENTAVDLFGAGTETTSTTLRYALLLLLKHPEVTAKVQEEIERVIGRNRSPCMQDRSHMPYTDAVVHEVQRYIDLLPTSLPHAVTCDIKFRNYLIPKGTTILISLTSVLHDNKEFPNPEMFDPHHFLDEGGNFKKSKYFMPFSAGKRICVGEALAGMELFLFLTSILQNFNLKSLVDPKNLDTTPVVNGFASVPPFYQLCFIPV
Sequence of Cytochrome P450 2D6 (Homo sapiens) (P10635 whole entry, looked up): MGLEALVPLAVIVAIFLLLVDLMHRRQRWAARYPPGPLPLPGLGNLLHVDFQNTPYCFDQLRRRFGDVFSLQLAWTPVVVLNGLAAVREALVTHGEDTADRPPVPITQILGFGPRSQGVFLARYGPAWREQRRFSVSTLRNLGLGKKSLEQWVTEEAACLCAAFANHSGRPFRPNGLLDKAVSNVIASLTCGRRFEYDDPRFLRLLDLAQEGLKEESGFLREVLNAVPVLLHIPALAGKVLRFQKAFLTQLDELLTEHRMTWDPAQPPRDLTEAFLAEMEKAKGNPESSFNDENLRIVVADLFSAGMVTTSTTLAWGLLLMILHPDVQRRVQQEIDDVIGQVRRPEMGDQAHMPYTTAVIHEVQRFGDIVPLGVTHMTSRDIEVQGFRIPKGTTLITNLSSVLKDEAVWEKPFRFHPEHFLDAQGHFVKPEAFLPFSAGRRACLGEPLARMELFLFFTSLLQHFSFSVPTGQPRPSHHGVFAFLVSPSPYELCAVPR
Sequence of Nuclear receptor subfamily 1 group I member 2 (Rattus norvegicus) (Q9R1A7 whole entry, looked up): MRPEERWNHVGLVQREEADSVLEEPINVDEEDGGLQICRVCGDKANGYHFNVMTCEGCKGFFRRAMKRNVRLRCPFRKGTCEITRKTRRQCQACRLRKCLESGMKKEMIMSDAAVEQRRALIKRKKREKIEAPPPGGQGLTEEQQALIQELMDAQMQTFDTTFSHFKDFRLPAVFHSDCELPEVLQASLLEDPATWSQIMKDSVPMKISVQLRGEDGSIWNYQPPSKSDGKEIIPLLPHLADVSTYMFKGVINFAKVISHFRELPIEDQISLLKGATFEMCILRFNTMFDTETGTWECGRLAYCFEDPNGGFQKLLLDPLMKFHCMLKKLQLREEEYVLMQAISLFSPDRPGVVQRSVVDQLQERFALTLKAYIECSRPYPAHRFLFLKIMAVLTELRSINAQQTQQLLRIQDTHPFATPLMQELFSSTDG

For `Nc1ccc2cc(S(=O)(=O)O)cc(O)c2c1N=Nc1ccccc1C(F)(F)F`, the Potency result in experiment [1], in experiment [3], in experiment [5], in experiment [6], in experiment [10] and in experiment [11] was “inactive” in each case. Further, the Potency in [2] was 54.5 µM (active); in [4] it was 54.5 µM (active); in [7], 79.6 µM (active); in experiment [8], 63.3 µM (active); in experiment [9] it was 39.9 µM (active).

For the compound `CC(C)(C)C1CCC(CC2=C(O)c3ccccc3C(=O)C2=O)CC1` (stereo not given), the Potency result in [1], in experiment [3], in experiment [6], in experiment [7], in experiment [9] and in [10] was “inactive” each time. For the same compound, in experiment [11], the Potency entry was “inactive”. Moreover, the Potency in experiment [2] is 9.44 µM (active); in experiment [4], 11.9 µM (active); in [5] it was 29.8 µM (active); in experiment [8], 1.95 µM (active).

In the case of `COc1cc(-c2ccc(N=C=O)c(OC)c2)ccc1N=C=O`, the Potency result in [1], in experiment [2], in experiment [3], in [4], in [5] and in experiment [6] was “inactive” throughout. The Potency entry in experiment [8], in experiment [9] and in experiment [10] was “inactive” each time.

Regarding `CCCC/C=C/CCCCO`, the Potency entry in experiment [1], in experiment [2], in experiment [3], in experiment [4], in experiment [5] and in [6] was “inactive” in each case. Besides, the Potency entry in experiment [7], in experiment [9], in experiment [10] and in [11] was “inactive” in each case.

Turning to `Cc1cc(O)c(C(C)(C)C)cc1Sc1cc(C(C)(C)C)c(O)cc1C`, the Potency in experiment [1] was 30.6 µM (active); in experiment [2] it was 2.73 µM (active); in [4], 54.4 µM (active); in experiment [5], 10.8 µM (active); in [6], 25.1 µM (active); in experiment [7], 0.398 µM (active). In addition, the Potency in experiment [8] was 2.51 µM (active); in experiment [9], 39.8 µM (active); in experiment [11], 5.63 µM (active). The Potency result in experiment [3] and in [10] was “inactive” throughout.

For `CC(C)(C)C(=O)OCOC(=O)C1N2C(=O)CC2S(=O)(=O)C1(C)C` (stereo not given), the Potency entry in experiment [1], in experiment [2], in experiment [3], in [4], in [5] and in experiment [6] was “inactive” each time. For the same compound, the Potency entry in experiment [7], in experiment [9], in [10] and in experiment [11] was “inactive” in each case.

For `Oc1c(Cl)cc(Cl)c2cccnc12`, the Potency result in experiment [1], in [3], in [4] and in [10] was “inactive” throughout. For the same compound, the Potency in [2] was 11.9 µM (active); in experiment [5], 26.6 µM (active); in [13] it was 28.2 µM (active). Besides, the max activation in experiment [12] is 4.53%.

With `O=C(NOCC1CC1)c1ccc(F)c(F)c1Nc1ccc(I)cc1Cl`, the Potency entry in experiment [1], in [3], in [5], in experiment [6] and in experiment [10] was “inactive” throughout. Further, the Potency is 18.8 µM (active) in experiment [2]; 26.6 µM (active) in [4]; 0.246 µM (active) in [7]; 0.55 µM (active) in experiment [8]; 15.5 µM (active) in experiment [9].

The values are drawn from PubChem BioAssay (Tox21).
